How the values were obtained:
Assay in all cases: DAPPL (digital affinity profiling via proximity ligation, sequencing); 10 mM Tris-HCl pH 7.5, 50 mM NaCl, 1 mM DTT, 4% glycerol, room temperature, 30 min; GST-TFs on glutathione beads, 16-mer random dsDNA library, 0.1% formaldehyde crosslink after washing; high values mean tight binding
Conditions in all cases: protein: recombinant; tags: N-terminal GST; dsDNA, one strand shown
ERF = target: T1, ERF (Homo sapiens, UniProt P50548 1-548)
T1 sequence: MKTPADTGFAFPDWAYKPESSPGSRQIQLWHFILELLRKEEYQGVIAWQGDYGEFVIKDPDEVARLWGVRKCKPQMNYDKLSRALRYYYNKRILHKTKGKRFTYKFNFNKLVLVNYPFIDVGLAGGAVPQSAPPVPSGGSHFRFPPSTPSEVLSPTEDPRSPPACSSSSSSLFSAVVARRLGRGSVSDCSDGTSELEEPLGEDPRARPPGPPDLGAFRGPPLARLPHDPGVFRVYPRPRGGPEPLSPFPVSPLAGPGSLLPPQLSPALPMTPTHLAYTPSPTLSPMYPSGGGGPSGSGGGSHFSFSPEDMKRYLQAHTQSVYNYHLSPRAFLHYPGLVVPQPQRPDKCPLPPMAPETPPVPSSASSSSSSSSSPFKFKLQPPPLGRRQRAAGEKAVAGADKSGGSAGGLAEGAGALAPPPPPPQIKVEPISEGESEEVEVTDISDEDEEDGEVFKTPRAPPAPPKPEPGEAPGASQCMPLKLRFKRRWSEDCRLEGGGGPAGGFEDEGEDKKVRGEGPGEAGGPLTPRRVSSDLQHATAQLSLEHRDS
Outline: (§1)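 The binding signal reported is, for every hexamer, its read frequency for a factor over its read frequency for the tag-only sample. Reads came from pools of yeast-expressed, GST-fused human transcription factors on glutathione beads, barcoded with DNA and mixed with that sample, which were incubated with 200 nmole of a random double-stranded 16-mer DNA library in Tris/NaCl/DTT/glycerol buffer at room temperature for 30 min. After washing, the pools were crosslinked with 0.1% formaldehyde, proximity-ligated with BsaI/T4 ligase for 1 h at 37 °C, PCR-amplified and sequenced on an Illumina NextSeq500.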

ETV3L = target: T2, ETV3L (Homo sapiens, UniProt Q6ZN32 1-361)
T2 sequence: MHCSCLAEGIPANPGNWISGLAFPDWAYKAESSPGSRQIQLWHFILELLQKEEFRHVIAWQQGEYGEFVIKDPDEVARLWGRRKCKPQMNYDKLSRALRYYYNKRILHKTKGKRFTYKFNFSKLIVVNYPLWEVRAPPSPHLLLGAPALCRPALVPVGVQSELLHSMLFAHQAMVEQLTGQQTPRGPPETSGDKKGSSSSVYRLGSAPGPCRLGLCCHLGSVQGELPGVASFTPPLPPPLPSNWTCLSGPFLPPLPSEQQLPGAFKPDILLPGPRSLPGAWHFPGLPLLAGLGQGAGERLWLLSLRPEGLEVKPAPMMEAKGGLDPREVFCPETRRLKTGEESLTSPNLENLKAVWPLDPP
Outline: as §1

ETS2 = target: T3, ETS2 (Homo sapiens, UniProt P15036 1-469)
T3 sequence: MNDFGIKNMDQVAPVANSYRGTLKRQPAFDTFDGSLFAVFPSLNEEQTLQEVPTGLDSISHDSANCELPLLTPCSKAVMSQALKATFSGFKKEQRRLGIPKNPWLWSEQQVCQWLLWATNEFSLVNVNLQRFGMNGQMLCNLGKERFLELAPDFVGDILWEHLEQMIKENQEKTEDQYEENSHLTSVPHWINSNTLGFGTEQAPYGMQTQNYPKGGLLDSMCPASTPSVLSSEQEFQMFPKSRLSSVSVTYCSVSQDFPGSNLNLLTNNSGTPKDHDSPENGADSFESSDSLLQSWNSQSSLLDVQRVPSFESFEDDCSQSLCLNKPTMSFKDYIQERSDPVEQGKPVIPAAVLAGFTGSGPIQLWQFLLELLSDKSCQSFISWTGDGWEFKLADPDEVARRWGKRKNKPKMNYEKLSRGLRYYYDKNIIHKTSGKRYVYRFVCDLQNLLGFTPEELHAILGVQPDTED
Outline: as §1

SPDEF = target: T4, SPDEF (Homo sapiens, UniProt O95238 1-335)
T4 sequence: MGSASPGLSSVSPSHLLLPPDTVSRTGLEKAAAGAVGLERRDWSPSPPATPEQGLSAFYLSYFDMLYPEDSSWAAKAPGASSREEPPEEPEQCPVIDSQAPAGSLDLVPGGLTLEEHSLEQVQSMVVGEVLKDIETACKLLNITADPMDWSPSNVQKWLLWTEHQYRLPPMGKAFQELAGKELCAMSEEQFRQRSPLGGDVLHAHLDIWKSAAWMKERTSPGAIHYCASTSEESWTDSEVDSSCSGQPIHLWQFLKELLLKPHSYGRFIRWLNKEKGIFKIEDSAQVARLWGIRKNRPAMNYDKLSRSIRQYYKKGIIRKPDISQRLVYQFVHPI
Outline: as §1

ETV7 = target: T5, ETV7 (Homo sapiens, UniProt Q9Y603 1-341)
T5 sequence: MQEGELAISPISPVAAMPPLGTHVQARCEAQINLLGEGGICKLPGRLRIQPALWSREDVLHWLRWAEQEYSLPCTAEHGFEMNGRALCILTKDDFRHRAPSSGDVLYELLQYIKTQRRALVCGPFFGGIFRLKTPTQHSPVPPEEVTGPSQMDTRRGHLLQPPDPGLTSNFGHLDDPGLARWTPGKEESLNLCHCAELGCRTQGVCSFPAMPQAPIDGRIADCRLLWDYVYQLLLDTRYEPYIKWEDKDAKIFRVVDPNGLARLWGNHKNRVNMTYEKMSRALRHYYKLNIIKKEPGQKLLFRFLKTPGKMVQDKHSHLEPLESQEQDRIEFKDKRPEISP
Outline: as §1

ELF5 = target: T6, ELF5 (Homo sapiens, UniProt Q9UKW6-2 1-255)
T6 sequence: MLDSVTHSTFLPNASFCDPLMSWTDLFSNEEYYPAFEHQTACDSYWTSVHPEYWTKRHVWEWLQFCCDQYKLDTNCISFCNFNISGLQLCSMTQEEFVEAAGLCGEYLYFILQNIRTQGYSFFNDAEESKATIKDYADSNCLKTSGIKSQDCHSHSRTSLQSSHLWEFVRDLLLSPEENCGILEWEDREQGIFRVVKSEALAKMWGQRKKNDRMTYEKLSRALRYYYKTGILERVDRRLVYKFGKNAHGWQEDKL
Outline: as §1

ETV3 = target: T7, ETV3 (Homo sapiens, UniProt P41162-2 1-143)
T7 sequence: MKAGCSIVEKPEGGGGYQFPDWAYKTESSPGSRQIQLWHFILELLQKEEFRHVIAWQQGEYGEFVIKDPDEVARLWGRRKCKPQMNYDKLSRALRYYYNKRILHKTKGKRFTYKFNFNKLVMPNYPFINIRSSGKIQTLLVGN
Outline: as §1

ETV6 = ETV6 (Homo sapiens, UniProt P41212 1-452)
Outline: as §1

Sequence of ETV6 (P41212 whole entry): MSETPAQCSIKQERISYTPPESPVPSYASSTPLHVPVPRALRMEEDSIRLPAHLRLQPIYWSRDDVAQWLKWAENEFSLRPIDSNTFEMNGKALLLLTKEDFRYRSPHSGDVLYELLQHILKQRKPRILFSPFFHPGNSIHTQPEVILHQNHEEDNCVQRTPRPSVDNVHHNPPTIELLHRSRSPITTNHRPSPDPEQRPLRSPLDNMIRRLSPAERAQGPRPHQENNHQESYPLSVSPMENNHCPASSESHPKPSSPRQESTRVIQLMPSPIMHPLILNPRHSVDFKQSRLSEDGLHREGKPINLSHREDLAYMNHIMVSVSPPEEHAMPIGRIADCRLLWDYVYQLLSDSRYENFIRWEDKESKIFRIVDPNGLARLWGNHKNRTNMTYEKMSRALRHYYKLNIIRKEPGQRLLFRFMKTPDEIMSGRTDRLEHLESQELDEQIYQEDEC

Sequence	binding signal (ERF)	binding signal (ETV3L)	binding signal (ETS2)	binding signal (SPDEF)	binding signal (ETV7)	binding signal (ELF5)	binding signal (ETV3)	binding signal (ETV6)
ACGCTT	1.5 fold enrichment (6-mer frequency, TF over GST control)	1.35 fold enrichment (6-mer frequency, TF over GST control)	1.42 fold enrichment (6-mer frequency, TF over GST control)	1.39 fold enrichment (6-mer frequency, TF over GST control)	1.52 fold enrichment (6-mer frequency, TF over GST control)	1.22 fold enrichment (6-mer frequency, TF over GST control)	1.4 fold enrichment (6-mer frequency, TF over GST control)	1.45 fold enrichment (6-mer frequency, TF over GST control)
CAAGAT	1.06 fold enrichment (6-mer frequency, TF over GST control)	1.13 fold enrichment (6-mer frequency, TF over GST control)	1.06 fold enrichment (6-mer frequency, TF over GST control)	1.26 fold enrichment (6-mer frequency, TF over GST control)	1.02 fold enrichment (6-mer frequency, TF over GST control)	1.01 fold enrichment (6-mer frequency, TF over GST control)	1.08 fold enrichment (6-mer frequency, TF over GST control)	1.01 fold enrichment (6-mer frequency, TF over GST control)
TCCCAC	1.5 fold enrichment (6-mer frequency, TF over GST control)	1.31 fold enrichment (6-mer frequency, TF over GST control)	1.23 fold enrichment (6-mer frequency, TF over GST control)	1.33 fold enrichment (6-mer frequency, TF over GST control)	1.41 fold enrichment (6-mer frequency, TF over GST control)	1.47 fold enrichment (6-mer frequency, TF over GST control)	1.24 fold enrichment (6-mer frequency, TF over GST control)	1.4 fold enrichment (6-mer frequency, TF over GST control)
TGATGG	1.27 fold enrichment (6-mer frequency, TF over GST control)	1.16 fold enrichment (6-mer frequency, TF over GST control)	1.22 fold enrichment (6-mer frequency, TF over GST control)	1.09 fold enrichment (6-mer frequency, TF over GST control)	1.24 fold enrichment (6-mer frequency, TF over GST control)	1.26 fold enrichment (6-mer frequency, TF over GST control)	1.2 fold enrichment (6-mer frequency, TF over GST control)	1.21 fold enrichment (6-mer frequency, TF over GST control)
TCCTAC	1.5 fold enrichment (6-mer frequency, TF over GST control)	1.52 fold enrichment (6-mer frequency, TF over GST control)	1.48 fold enrichment (6-mer frequency, TF over GST control)	1.43 fold enrichment (6-mer frequency, TF over GST control)	1.39 fold enrichment (6-mer frequency, TF over GST control)	1.79 fold enrichment (6-mer frequency, TF over GST control)	1.48 fold enrichment (6-mer frequency, TF over GST control)	1.47 fold enrichment (6-mer frequency, TF over GST control)
CTGGAA	1.26 fold enrichment (6-mer frequency, TF over GST control)	1.36 fold enrichment (6-mer frequency, TF over GST control)	1.3 fold enrichment (6-mer frequency, TF over GST control)	1.16 fold enrichment (6-mer frequency, TF over GST control)	1.32 fold enrichment (6-mer frequency, TF over GST control)	1.34 fold enrichment (6-mer frequency, TF over GST control)	1.27 fold enrichment (6-mer frequency, TF over GST control)	1.34 fold enrichment (6-mer frequency, TF over GST control)
TTCATG	1.22 fold enrichment (6-mer frequency, TF over GST control)	1.33 fold enrichment (6-mer frequency, TF over GST control)	1.33 fold enrichment (6-mer frequency, TF over GST control)	1.27 fold enrichment (6-mer frequency, TF over GST control)	1.35 fold enrichment (6-mer frequency, TF over GST control)	1.28 fold enrichment (6-mer frequency, TF over GST control)	1.4 fold enrichment (6-mer frequency, TF over GST control)	1.26 fold enrichment (6-mer frequency, TF over GST control)
CGAACC	1.12 fold enrichment (6-mer frequency, TF over GST control)	1.15 fold enrichment (6-mer frequency, TF over GST control)	1.14 fold enrichment (6-mer frequency, TF over GST control)	1.23 fold enrichment (6-mer frequency, TF over GST control)	1.11 fold enrichment (6-mer frequency, TF over GST control)	1.09 fold enrichment (6-mer frequency, TF over GST control)	1.07 fold enrichment (6-mer frequency, TF over GST control)	1.1 fold enrichment (6-mer frequency, TF over GST control)
AAATGT	1.27 fold enrichment (6-mer frequency, TF over GST control)	1.33 fold enrichment (6-mer frequency, TF over GST control)	1.44 fold enrichment (6-mer frequency, TF over GST control)	1.27 fold enrichment (6-mer frequency, TF over GST control)	1.27 fold enrichment (6-mer frequency, TF over GST control)	1.48 fold enrichment (6-mer frequency, TF over GST control)	1.3 fold enrichment (6-mer frequency, TF over GST control)	1.31 fold enrichment (6-mer frequency, TF over GST control)
TCCCGG	1.77 fold enrichment (6-mer frequency, TF over GST control)	2.2 fold enrichment (6-mer frequency, TF over GST control)	2.34 fold enrichment (6-mer frequency, TF over GST control)	2.76 fold enrichment (6-mer frequency, TF over GST control)	1.92 fold enrichment (6-mer frequency, TF over GST control)	3.07 fold enrichment (6-mer frequency, TF over GST control)	2.44 fold enrichment (6-mer frequency, TF over GST control)	2.46 fold enrichment (6-mer frequency, TF over GST control)
TATTCT	1.22 fold enrichment (6-mer frequency, TF over GST control)	1.35 fold enrichment (6-mer frequency, TF over GST control)	1.36 fold enrichment (6-mer frequency, TF over GST control)	1.34 fold enrichment (6-mer frequency, TF over GST control)	1.42 fold enrichment (6-mer frequency, TF over GST control)	1.32 fold enrichment (6-mer frequency, TF over GST control)	1.31 fold enrichment (6-mer frequency, TF over GST control)	1.4 fold enrichment (6-mer frequency, TF over GST control)
TACCAA	1.14 fold enrichment (6-mer frequency, TF over GST control)	1.08 fold enrichment (6-mer frequency, TF over GST control)	1.18 fold enrichment (6-mer frequency, TF over GST control)	1.17 fold enrichment (6-mer frequency, TF over GST control)	1.13 fold enrichment (6-mer frequency, TF over GST control)	1.09 fold enrichment (6-mer frequency, TF over GST control)	1.13 fold enrichment (6-mer frequency, TF over GST control)	1.17 fold enrichment (6-mer frequency, TF over GST control)

Source: article PMC7862700, “An all-to-all approach to the identification of sequence-specific readers for epigenetic DNA modifications on cytosine”
